# According to publication PMC7819943, “Rice protein-binding microarrays: a tool to detect cis-acting elements near promoter regions in rice”:
# In all, about 39,000 sequences were measured (“fluorescence intensity (a.u.)”: median about 4,300, highest 2% from about 39,000 on). Shown is part of a subset that was picked to be rich in the highest values.
# Biological target: T1, OsSMF1 (Oryza sativa, UniProt Q6ZLB0 1-436)
# T1 sequence: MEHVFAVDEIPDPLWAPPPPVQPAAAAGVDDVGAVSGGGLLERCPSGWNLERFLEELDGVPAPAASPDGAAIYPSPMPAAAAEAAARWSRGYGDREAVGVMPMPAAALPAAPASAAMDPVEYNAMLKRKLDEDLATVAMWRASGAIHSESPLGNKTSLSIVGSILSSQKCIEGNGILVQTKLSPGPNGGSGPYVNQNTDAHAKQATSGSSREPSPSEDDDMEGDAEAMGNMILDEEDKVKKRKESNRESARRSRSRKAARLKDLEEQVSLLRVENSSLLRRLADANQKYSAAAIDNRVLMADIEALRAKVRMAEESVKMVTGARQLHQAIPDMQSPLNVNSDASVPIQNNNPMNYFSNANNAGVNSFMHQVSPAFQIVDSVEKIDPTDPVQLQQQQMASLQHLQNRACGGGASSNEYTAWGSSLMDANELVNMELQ
# Experiment: protein-binding microarray (RPBM); PBS, 2% BSA, 51.3 ng/ul salmon testes DNA, 50 uM zinc acetate, 200 nM TF, 25 C, 1 h; high values mean tight binding
# Details: protein: recombinant; tags: N-terminal polyhistidine and DsRed monomer fusion (pET32a); chain copies: 2; label: CyDye5-dUTP incorporated in the synthesized complementary strand; 3' TTTTT single-stranded linker to array surface; dsDNA, one strand shown
# Summary of the method: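 In PBS with 2% BSA, salmon testes DNA and 50 µM zinc acetate, 200 nM protein was incubated on a custom Agilent array at 25 °C for 1 h and then washed off. The array had been made double-stranded by primer extension with Cy5-dUTP and blocked with 2% BSA. The proteins were transcription factors fused N-terminally to polyhistidine and DsRed, expressed in E. coli BL21-CodonPlus and purified on Ni–NTA. The binding signal is per-feature fluorescence intensity (arbitrary units) from an Axon 4000B scanner.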
row,Sequence,binding signal
1,TTAAAACGCATCAAGATTATAAGAGCCAAGAGAAATTGCACGGAGTCACCTAGTGCAG,3520 fluorescence intensity (a.u.)
2,GTCCGTCTTGTTTTCTCCTGCGTCACAATTGTCCCGTATTCGGAGTCACCTAGTGCAG,4280 fluorescence intensity (a.u.)
3,AATCGATTCTCCACTACTCTCTCGTCATTGTTCCCATGTTCGGAGTCACCTAGTGCAG,3270 fluorescence intensity (a.u.)
4,TCTTTGGTGATGGATAATAACCCGATATAAACAATATAGACGGAGTCACCTAGTGCAG,65000 fluorescence intensity (a.u.)
5,TGAATTGGAGCGACCGTGAGAGGTAGCATAGAATGTCATGCGGAGTCACCTAGTGCAG,3270 fluorescence intensity (a.u.)
6,ATTTTATTATTCTTGCAGATCAAATTGCCACGTAAGCGTCCGGAGTCACCTAGTGCAG,47800 fluorescence intensity (a.u.)
7,TCACGCGTAGCTTCGCCGCTACGTGGCCTCGCGCACGTTACGGAGTCACCTAGTGCAG,5500 fluorescence intensity (a.u.)
8,GTTTTGACCCGGTTTTGGTCTACGTGGCGCTGAGTCAGCGCGGAGTCACCTAGTGCAG,29900 fluorescence intensity (a.u.)
9,AATTTACAAGGTAAAATTTTATACCACCTTATATACTTTGCGGAGTCACCTAGTGCAG,4160 fluorescence intensity (a.u.)
10,CCTCCACCCTCACCGGCGCCACGCCGACGCCTCCGCCCTCCGGAGTCACCTAGTGCAG,5600 fluorescence intensity (a.u.)
11,ACACTTATCGACGTGCCAGCGCGACGCAATATGCTCCGATCGGAGTCACCTAGTGCAG,5400 fluorescence intensity (a.u.)
12,ACGATATGACGGAAAAGTTGGAAGTTTGTGTGTAGAAAAGCGGAGTCACCTAGTGCAG,3140 fluorescence intensity (a.u.)
13,TTCACTCGAGGAGGCGGCGGAGGCAGTCCACGTCAGCAACCGGAGTCACCTAGTGCAG,39000 fluorescence intensity (a.u.)
14,ATCACGTGATTAAAACAGTAATTATCGAGCACGGAAGGAACGGAGTCACCTAGTGCAG,40600 fluorescence intensity (a.u.)
15,GATCAAACCAGCGGCAGATGAGGGCGCAAAGAGAAAGAGCCGGAGTCACCTAGTGCAG,4210 fluorescence intensity (a.u.)
16,TCGGCGGCGAACTTCCCCGCCGACGTGCCAGATCTCAAACCGGAGTCACCTAGTGCAG,4610 fluorescence intensity (a.u.)
17,GGTATTGCTGTATTTATTTTGGTGTGGTTGAGAGTCTAGTCGGAGTCACCTAGTGCAG,4096 fluorescence intensity (a.u.)
18,CATCACACCCACTTGTCCGCACACAAGAAGAGACCAGCTACGGAGTCACCTAGTGCAG,50600 fluorescence intensity (a.u.)
19,GTAGGTGACATGTGTGGTGTCACACTGACTCAGCCATCACCGGAGTCACCTAGTGCAG,10600 fluorescence intensity (a.u.)
20,TATATTTCATTAATATAAATAAAATTAAAATGTTACTTAACGGAGTCACCTAGTGCAG,25600 fluorescence intensity (a.u.)
21,ATGTGACTGAAAAGTTGTGTGTGTATGACAGGTTGATGTGCGGAGTCACCTAGTGCAG,3800 fluorescence intensity (a.u.)
22,GGGGTGCTTCACAAATCCCCTTGCGTACATGAGGTGTTTTCGGAGTCACCTAGTGCAG,3320 fluorescence intensity (a.u.)
23,AATTATAAAATCCAGAAAATAAACTAAGAACTGAAAACTACGGAGTCACCTAGTGCAG,5060 fluorescence intensity (a.u.)
24,GTGCTGGCCAAATGGGCCGGGCCAAGGCCTCGGTAACCACCGGAGTCACCTAGTGCAG,42300 fluorescence intensity (a.u.)
25,CTCCTCCATTGCCAGTTGCTACTCATCCTCATCCTCTCCACGGAGTCACCTAGTGCAG,22600 fluorescence intensity (a.u.)
26,ACGTACGTGTGCGTATCCGACAAGTCCCACGACGTGGCAACGGAGTCACCTAGTGCAG,4960 fluorescence intensity (a.u.)
27,TATATACTCTCTTCGTTTCAAAATGTTTGACGCCGTTAACCGGAGTCACCTAGTGCAG,3670 fluorescence intensity (a.u.)
28,GGGAAGAGAGAAGAGACGAAACAGGGAGGAGGGGATTGGGCGGAGTCACCTAGTGCAG,3320 fluorescence intensity (a.u.)

row,Sequence,binding signal
1,GACAAGCTCGGCACCAATCTCCACAGGAGCCGCATCAGGTCGGAGTCACCTAGTGCAG,3420 fluorescence intensity (a.u.)
2,CTGTGAGTTCGTTGTCTGAGTGAGAGCTGGACGTGCTGCACGGAGTCACCTAGTGCAG,33000 fluorescence intensity (a.u.)
3,CTGGGCAAAATCTCTCCCATACATACACTACAGCGGCGAACGGAGTCACCTAGTGCAG,3290 fluorescence intensity (a.u.)
4,TAGATTGCTTTTCAGTGAAACTACGTGCACATATGCATGCCGGAGTCACCTAGTGCAG,3250 fluorescence intensity (a.u.)
5,CTGACGACCCGGATCAACCATTGGCAGCAGCTCCTGTACACGGAGTCACCTAGTGCAG,3580 fluorescence intensity (a.u.)
6,ACAGCAAACAAACGTAACACCTTAACACGTCATGCAGTTTCGGAGTCACCTAGTGCAG,15100 fluorescence intensity (a.u.)
7,AACTTTTAATGATGTTCAACATGGGAAAATATGTGGTGGACGGAGTCACCTAGTGCAG,8320 fluorescence intensity (a.u.)
8,GCATGGCGCCGCCATCTCGGATTCGCCGTAGTGTCTCCGCCGGAGTCACCTAGTGCAG,35300 fluorescence intensity (a.u.)
9,GTCTTTCCGAGTGGTGGCGGCGGTGGCTGATCTGCTTGTGCGGAGTCACCTAGTGCAG,3420 fluorescence intensity (a.u.)
10,CACCACCCTAAATGGAATAAGAAAATTCTTATTTGTGAATCGGAGTCACCTAGTGCAG,3440 fluorescence intensity (a.u.)
11,CATATCCTCAAGTAGAATTCAAATCCAGTCACATTGCCACCGGAGTCACCTAGTGCAG,4130 fluorescence intensity (a.u.)
12,AGCCTAGGAGGAGATGTGACCTCACAGTCAGGTGTCATCGCGGAGTCACCTAGTGCAG,3660 fluorescence intensity (a.u.)
13,ACCAGCCACGTAGGCGCCACGTCAGCTAAAACCGCCTTCACGGAGTCACCTAGTGCAG,19900 fluorescence intensity (a.u.)
14,TATCATTTGTCAAACACACCCATATCCCATTTGCCAATCACGGAGTCACCTAGTGCAG,3890 fluorescence intensity (a.u.)
15,AGCAAAGCTGCCAGAGCACGGCACAGCACACAGGTGACGGCGGAGTCACCTAGTGCAG,3450 fluorescence intensity (a.u.)
16,CCAGGATAAAATAAAGGTTGTATGTTACAAATGTTTGATCCGGAGTCACCTAGTGCAG,42200 fluorescence intensity (a.u.)
17,TGTGTGCGTGTGTTGTGACTTATGATGTGTTTCTTAAGAACGGAGTCACCTAGTGCAG,4170 fluorescence intensity (a.u.)
18,AAAATGTGAATCTTTTGTATAGCCAGCTTCTTCTAAAACACGGAGTCACCTAGTGCAG,24900 fluorescence intensity (a.u.)
19,TAAATTTTAATTTTCTGATTGGTATGCCACGTTAGTGAAACGGAGTCACCTAGTGCAG,3420 fluorescence intensity (a.u.)
20,CCCTGCGCTGCCACGCGGCCGGCATCCGCCAAAGCAACAGCGGAGTCACCTAGTGCAG,4880 fluorescence intensity (a.u.)
21,AACTTCAATTTCAAATAACAGGGTCAAATAAACAAACCTACGGAGTCACCTAGTGCAG,4590 fluorescence intensity (a.u.)
22,GGTCCACCCGAATCGGAGTCAGCCAGCCAAGCCACCTAATCGGAGTCACCTAGTGCAG,4780 fluorescence intensity (a.u.)
23,TGATGTTCTTACTGGTGGTGCTGATGACAATACTGAACAGCGGAGTCACCTAGTGCAG,3840 fluorescence intensity (a.u.)
24,ACACGGATCGAACCCCTCCTCCCCGCCACGTCACCGATCCCGGAGTCACCTAGTGCAG,38700 fluorescence intensity (a.u.)
25,CATTATACATGTGTCATGTGTATTCGACTTCTGTGCTGCCCGGAGTCACCTAGTGCAG,4750 fluorescence intensity (a.u.)
26,CATTATACTGTTCATAAACATGAATATCACAACCTGTTCTCGGAGTCACCTAGTGCAG,21100 fluorescence intensity (a.u.)
27,TACTTTATTTTGATTTTCGTGGGAGGTGACGTGGGCGCTTCGGAGTCACCTAGTGCAG,19300 fluorescence intensity (a.u.)
